Assay results published in PubChem BioAssay (NCATS).
Values joined by “and” are separate entries in the source; they are usually repeats but may differ in a detail not shown here. Equal entries are not always repeated. Unmarked numbers belong to inactive results. Results filed as inconclusive are left out. A call without a number means that no potency is given here. Active and inactive are the calls of the source. Calls come from the whole dose curve; as a rule, active = well fitted curve in the direction sought with a large enough effect; inconclusive = small, poorly fitted or top-dose-only effect, or another doubt; inactive = no such curve, though single readings can be large; an effect the other way counts as inactive or inconclusive.

Tests used:
[1] = qHTS for compounds that reverse cellular toxicity of Amyloid beta (A-beta) peptide in yeast: LOPAC Validation Assay (AID 720559)
How it was run: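 Yeast cells expressing toxic A-beta were combined with pinned compounds in growth medium and incubated 48 hr at 30 C. Growth was read as absorbance at 600 nm and normalized to DMSO and to an equimolar FeCl3/clioquinol positive control.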

[2] = qHTS for Activators of Parkin Expression: LOPAC Validation Assay (NLuc Reporter) (AID 720572; note: potency is the fitted concentration of half-maximal effect)
How it was run: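 Parkin promoter-driven FLuc/NLuc neuronal reporter cells; 24 h plating, 7-pt dose response, 24 h at 37 C/5% CO2; FLuc then NanoLuc reagent, 10 min each, luminescence; DMSO/positive control normalized.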

[3] = qHTS for Activators of Parkin Expression: LOPAC Validation Assay (FLuc Reporter) (AID 720573)
How it was run: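 Neuronal cell line stably carrying FLuc/NLuc coincidence reporter under Parkin promoter; cells plated 24 h, then compounds added in 7-point dose response for 24 h at 37 C. FLuc luminescence read; normalized to DMSO and positive control (100%).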

[4] = biological target: T1, Hexokinase-4 (Homo sapiens) + Glucokinase regulatory protein (Homo sapiens) (UniProt P35557+Q14397); experiment: qHTS assay for inhibitors of recombinant human GCK-GKRP interaction: Diaphorase-coupled assay (AID 743205)
T1 sequence (P35557 whole entry, looked up): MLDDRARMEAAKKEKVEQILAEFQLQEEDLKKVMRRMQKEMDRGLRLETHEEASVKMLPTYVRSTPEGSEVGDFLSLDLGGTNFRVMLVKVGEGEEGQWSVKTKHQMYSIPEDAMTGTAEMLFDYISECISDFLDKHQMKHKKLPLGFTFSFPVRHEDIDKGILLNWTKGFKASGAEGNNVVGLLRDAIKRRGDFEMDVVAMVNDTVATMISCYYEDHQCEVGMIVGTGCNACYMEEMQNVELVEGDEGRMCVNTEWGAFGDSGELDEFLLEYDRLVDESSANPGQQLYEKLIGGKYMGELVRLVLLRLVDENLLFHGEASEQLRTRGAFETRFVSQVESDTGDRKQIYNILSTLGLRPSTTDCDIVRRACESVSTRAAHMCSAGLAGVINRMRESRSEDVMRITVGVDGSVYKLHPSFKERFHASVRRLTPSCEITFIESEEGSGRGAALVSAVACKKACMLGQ
T1 sequence (Q14397 whole entry, looked up): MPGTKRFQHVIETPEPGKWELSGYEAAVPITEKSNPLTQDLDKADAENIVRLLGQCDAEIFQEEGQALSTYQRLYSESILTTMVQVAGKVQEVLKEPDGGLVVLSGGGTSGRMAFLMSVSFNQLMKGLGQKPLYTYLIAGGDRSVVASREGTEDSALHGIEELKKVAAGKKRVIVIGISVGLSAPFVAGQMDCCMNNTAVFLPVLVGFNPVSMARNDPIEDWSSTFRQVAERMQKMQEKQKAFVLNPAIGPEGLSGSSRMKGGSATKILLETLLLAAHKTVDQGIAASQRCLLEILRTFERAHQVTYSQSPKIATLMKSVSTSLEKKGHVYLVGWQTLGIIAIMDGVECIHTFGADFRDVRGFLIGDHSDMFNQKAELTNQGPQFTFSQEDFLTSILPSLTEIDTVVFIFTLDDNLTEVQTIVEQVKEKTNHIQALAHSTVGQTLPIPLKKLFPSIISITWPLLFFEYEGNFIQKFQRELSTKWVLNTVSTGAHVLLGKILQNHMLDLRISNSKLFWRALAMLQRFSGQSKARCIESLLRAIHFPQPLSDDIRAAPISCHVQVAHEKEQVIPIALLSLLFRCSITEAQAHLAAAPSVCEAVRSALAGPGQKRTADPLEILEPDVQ
How it was run: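 GST-GCK (10 nM) with FLAG-GKRP (10 nM), 5 mM glucose and 0.4 mM ATP in pH 7.6 Hepes; compounds preincubated 20 min with substrate. G6PDH/diaphorase coupling converts resazurin to resorufin, read kinetically (ex 525/em 590 nm) for 30 min.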

[5] = biological target: T1, Hexokinase-4 (Homo sapiens) + Glucokinase regulatory protein (Homo sapiens); experiment: qHTS assay for inhibitors of recombinant human GCK-GKRP interaction: ADP-Glo assay (AID 743206)
How it was run: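 GST-GCK and FLAG-GKRP (15 nM each in the dispensed mix, with 2 uM S6P) react with 0.4 mM ATP and 5 mM glucose (final) in Hepes pH 7.6 for 60 min at room temperature. ADP is measured by ADP-Glo luminescence.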

[6] = biological target: T1, Hexokinase-4 (Homo sapiens) + Glucokinase regulatory protein (Homo sapiens); experiment: qHTS assay for inhibitors of recombinant human GCK-GKRP interaction: HTRF assay (AID 743207)
How it was run: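 GST-GCK and FLAG-GKRP (5 nM each) were combined with 2 uM S6P in pH 7.1 Hepes/MgCl2/KCl/DTT buffer, then compound and anti-FLAG XL665/anti-GST K antibodies were added. After 60 min at room temperature, HTRF 665/615 nm emission was read.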

[7] = qHTS Assay for Identifying Gametocytocidal Compounds (AID 743244); note: potency is the fitted concentration of half-maximal effect;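 for max response: actives lower the fluorescent signal which means gametocytes are killed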; conditions: P. falciparum 3D7 stage III-V gametocytes, alamarBlue, 72 h; max response: hits give low values
How it was run: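 Stage III–V gametocytes of P. falciparum 3D7 were seeded at 20,000 cells/well onto pre-dispensed compounds. After 72 h, 37 °C, 5% CO2, alamarBlue was added for another 24 h.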

[8] = qHTS assay for measurement of the activity of small molecule inhibitors on Zika virus induced Caspase-3 activity in human iPSC derived neural progenitor cells (hNPCs) (AID 1224857); note: nearly all actives have a fitted effect of over 65% in size
How it was run: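 Values are percent inhibition of virus-induced caspase-3/7 signal, scaled between uninfected cells and ZIKV-infected cells. Infection used 2 FFU/cell for 6 h after 1 h compound exposure.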

SMILES | outcome [1] | Potency [2] | outcome [3] | outcome [4] | outcome [5] | Potency [6] | max response [7] | outcome [8] | Potency [7]
CN1CCN(C2=Nc3ccccc3Oc3ccc(Cl)cc32)CC1 | inactive | inactive | inactive | inactive | inactive | inactive | 15.1% and -7.99% | inactive | 
CC(C(=O)O)c1ccc(CC2CCCC2=O)cc1 (stereo unspecified) | inactive | inactive | inactive | inactive | inactive | inactive | -0.912% and 17.1% | inactive | 
CO[C@@]1(NC(=O)CSCC#N)C(=O)N2C(C(=O)O)=C(CSc3nnnn3C)CS[C@@H]21 | inactive | inactive | inactive | inactive | inactive | inactive | 0.458% and 21.8% | inactive | 
N[C@@H](COP(=O)(O)O)C(=O)O | inactive | inactive | inactive | inactive | inactive | inactive | -4.33% and 12% | inactive | 
CCOC(=O)C1=C(C)NC(C)=C(C(=O)OC)C1c1cccc(Cl)c1Cl (stereo unspecified) | inactive | 2.59 µM (active) | inactive | inactive | inactive | inactive | 21.2% and 4.35% | inactive | 
COc1cc2c(cc1OC)-c1cc(=Nc3c(C)cc(C)cc3C)n(C)c(=O)n1CC2 | inactive | inactive | inactive | inactive | inactive | inactive | 25.2% | inactive | 
Cc1nc2ccccn2c(=O)c1CCN1CCC(C(=O)c2ccc(F)cc2)CC1 | inactive | inactive | inactive | inactive | inactive | inactive | 14.2% | inactive | 
C[n+]1cc2c3c(ccc2c2ccc4cc5c(cc4c21)OCO5)OCO3 | inactive | inactive | inactive | inactive | inactive | inactive |  | inactive | 3.16 µM (active)
CN(C)CCOC(=O)COc1ccc(Cl)cc1 | inactive | inactive | inactive | inactive | inactive | inactive | 11% and 8.28% | inactive | 
Cc1ccc(Cl)c(Nc2ccccc2C(=O)O)c1Cl | inactive | inactive | inactive | inactive | inactive | inactive | -8.31% and 12.8% | inactive | 
O=C(O)CN(CCOCCOCCN(CC(=O)O)CC(=O)O)CC(=O)O | inactive | inactive | inactive | inactive | inactive | inactive | -5.05% and 25.1% | inactive | 
c1ccc2c(c1)CCCC2C1=NCCN1 (stereo unspecified) | inactive | inactive | inactive | inactive | inactive | inactive | -2.52% and 13.8% | inactive | 
CCn1cc(C(=O)O)c(=O)c2cc3c(cc21)OCO3 | inactive | inactive | inactive | inactive | inactive | inactive | -6.25% and -3.93% | inactive | 
CCCN(CCC)CCc1cccc2c1CC(=O)N2 | inactive | inactive | inactive | inactive | inactive | inactive | 3.57% and 20.6% | inactive | 
CC(C)[N+](C)(CCOC(=O)C1c2ccccc2Oc2ccccc21)C(C)C | inactive | inactive | inactive | inactive | inactive | inactive | -5.05% and 11.3% | inactive | 
CN1C(=O)CC[C@H]1c1cccnc1 | inactive | inactive | inactive | inactive | inactive | inactive | 3.71% and 23.6% | inactive | 
CCCOc1ccccc1-c1nc2n[nH]nc2c(=O)[nH]1 | inactive | inactive | inactive | inactive | inactive | inactive | -5.53% and 14.3% | inactive | 
Cc1scc2c1N(C(=O)CN1CCN(C)CC1)c1ccccc1NC2=O | inactive | inactive | inactive | inactive | inactive | inactive | 11.1% and 13% | inactive | 
CCN(Cc1ccncc1)C(=O)C(CO)c1ccccc1 (stereo unspecified) | inactive | inactive | inactive | inactive | inactive | inactive | 10.4% and 27% | inactive | 
NC(=O)c1ncn([C@@H]2O[C@H](CO)[C@@H](O)[C@H]2O)c1O | inactive | inactive | inactive | inactive | inactive | inactive | 13.6% | inactive | 
COc1ccc([C@@H]2Sc3ccccc3N(CCN(C)C)C(=O)[C@@H]2OC(C)=O)cc1 | inactive | inactive | inactive | inactive | inactive | inactive | -3.45% | inactive | 
Cc1nc2c([nH]1)c(=O)n(C)c(=O)n2Cc1ccco1 | inactive | inactive | inactive | inactive | inactive | inactive | -4.35% and 2.16% | inactive | 
